In the library only some 12% were active in any assay of this set; here they are far more common.
PLK1 PBD block = blocks phosphopeptide binding to human PLK1 polo-box domain | Plk1 PBD binding of FITC phosphopeptide, fluorescence polarization | AID 720504 | Potency, µM, inactives show max response, negative = inhibition, most hits filed as inhibitors | 360,000 tested, 2.8% active | P53350; further: potency means the concentration at half of the fitted maximal effect; series mostly up to about 57 µM; on the % scale 0 is the no-effect control and ±100 the full control effect; nearly all actives have a fitted effect of over 65% in size
BAZ2B block = blocks human BAZ2B | Q9UIF8 | AlphaScreen BAZ2B-H3K14Ac peptide displacement | Potency, µM (series often up to 114 µM), for the others: at the highest dose activity change, negative = inhibition, hits mostly inhibitors | 360,000 tested, 4.4% active | AID 504333; further: potency means the concentration at half of the fitted maximal effect; on the % scale 0 is the no-effect control and ±100 the full control effect; nearly all actives have a fitted effect of over 60% in size
Target sequence (Q9UIF8 whole entry, looked up): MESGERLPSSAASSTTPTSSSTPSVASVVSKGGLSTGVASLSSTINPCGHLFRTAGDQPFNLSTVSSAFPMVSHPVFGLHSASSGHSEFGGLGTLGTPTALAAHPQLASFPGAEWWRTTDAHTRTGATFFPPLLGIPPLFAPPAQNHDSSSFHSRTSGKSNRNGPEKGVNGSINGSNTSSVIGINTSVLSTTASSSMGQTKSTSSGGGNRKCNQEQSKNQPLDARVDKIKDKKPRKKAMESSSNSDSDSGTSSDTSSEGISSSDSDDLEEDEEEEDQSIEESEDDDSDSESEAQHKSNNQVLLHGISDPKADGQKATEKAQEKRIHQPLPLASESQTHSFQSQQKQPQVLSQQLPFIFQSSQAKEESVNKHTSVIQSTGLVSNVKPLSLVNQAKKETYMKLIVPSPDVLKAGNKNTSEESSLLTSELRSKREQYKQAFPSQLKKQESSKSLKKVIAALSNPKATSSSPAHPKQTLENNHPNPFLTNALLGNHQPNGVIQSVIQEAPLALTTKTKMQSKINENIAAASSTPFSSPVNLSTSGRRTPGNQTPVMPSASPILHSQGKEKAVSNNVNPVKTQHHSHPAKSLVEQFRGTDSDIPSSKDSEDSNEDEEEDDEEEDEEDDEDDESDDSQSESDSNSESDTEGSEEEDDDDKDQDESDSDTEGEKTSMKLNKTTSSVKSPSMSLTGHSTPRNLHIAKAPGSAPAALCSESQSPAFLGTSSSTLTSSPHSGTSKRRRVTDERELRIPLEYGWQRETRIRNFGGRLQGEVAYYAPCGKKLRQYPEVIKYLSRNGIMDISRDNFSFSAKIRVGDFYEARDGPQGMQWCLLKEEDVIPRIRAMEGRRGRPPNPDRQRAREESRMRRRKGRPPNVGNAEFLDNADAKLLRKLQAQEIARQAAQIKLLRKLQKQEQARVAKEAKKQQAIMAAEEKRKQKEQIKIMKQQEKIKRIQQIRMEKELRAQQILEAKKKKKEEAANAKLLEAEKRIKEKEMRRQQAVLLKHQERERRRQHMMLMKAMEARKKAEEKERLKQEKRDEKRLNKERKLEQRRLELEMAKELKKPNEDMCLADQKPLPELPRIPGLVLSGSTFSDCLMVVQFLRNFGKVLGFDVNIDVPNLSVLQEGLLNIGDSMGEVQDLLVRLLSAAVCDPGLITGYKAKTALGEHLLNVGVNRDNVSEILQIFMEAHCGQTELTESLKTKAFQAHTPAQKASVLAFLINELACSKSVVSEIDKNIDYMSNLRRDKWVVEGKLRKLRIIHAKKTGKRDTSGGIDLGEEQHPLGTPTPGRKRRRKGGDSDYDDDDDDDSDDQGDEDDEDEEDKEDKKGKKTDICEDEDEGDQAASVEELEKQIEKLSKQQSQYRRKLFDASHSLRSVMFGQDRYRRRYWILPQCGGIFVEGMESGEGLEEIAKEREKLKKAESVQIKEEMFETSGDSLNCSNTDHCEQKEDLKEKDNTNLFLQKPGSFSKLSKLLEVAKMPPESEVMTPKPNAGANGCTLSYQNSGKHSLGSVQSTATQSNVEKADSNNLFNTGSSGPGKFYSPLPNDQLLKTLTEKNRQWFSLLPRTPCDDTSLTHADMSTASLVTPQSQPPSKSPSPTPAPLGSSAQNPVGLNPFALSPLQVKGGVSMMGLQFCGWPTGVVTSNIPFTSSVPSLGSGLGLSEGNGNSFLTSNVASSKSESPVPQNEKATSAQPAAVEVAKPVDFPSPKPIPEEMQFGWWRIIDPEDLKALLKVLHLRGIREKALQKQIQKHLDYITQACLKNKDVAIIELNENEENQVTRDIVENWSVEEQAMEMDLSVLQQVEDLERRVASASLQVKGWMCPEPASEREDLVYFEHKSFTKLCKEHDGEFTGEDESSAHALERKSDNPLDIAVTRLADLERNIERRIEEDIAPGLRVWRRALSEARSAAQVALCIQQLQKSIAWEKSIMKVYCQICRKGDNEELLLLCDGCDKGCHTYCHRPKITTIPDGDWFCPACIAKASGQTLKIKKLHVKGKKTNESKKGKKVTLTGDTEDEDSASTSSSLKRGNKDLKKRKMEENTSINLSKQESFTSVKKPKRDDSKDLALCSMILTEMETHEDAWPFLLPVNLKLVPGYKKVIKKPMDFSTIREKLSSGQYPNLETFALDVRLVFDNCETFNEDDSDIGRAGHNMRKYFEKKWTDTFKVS
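Inhibition is scored as reduced AlphaScreen emission. The BAZ2B/b-H3(5-23)K14Ac complex (50 nM each) in PBS pH 7.4, 0.01% Tween-20 meets compound (up to 110 uM) for 30 min at RT before bead addition.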
JMJD2A Tudor = JMJD2A Tudor domain (human) inhibition; O75164; AlphaScreen JMJD2A-Tudor / H3K4me3 peptide binding; Potency, µM (doses to about 114 µM), for inactives: at the top dose activity change, negative = inhibition, most hits filed as inhibitors; 390,000 tested, 4.4% active; AID 504339; further: potency means the concentration at half of the fitted maximal effect; on the % scale 0 is the no-effect control and ±100 the full control effect; nearly all actives have a fitted effect of over 50% in size
PI5P4K alpha inh = blocks human PI5P4K alpha kinase activity | P48426 | AID 652105 | 330,000 tested, 1.2% active | PI5P4Kalpha enzyme, ADP-Glo luminescence, 60 min; active compounds read low | max response, %; active means max response of -50% or lower; inconclusive means between -30% and -50%; inactive means -30% or higher; further: value at the top dose of about 77 µM; on the % scale 0 is the no-effect control and ±100 the full control effect
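Reactions run in 0.038 M HEPES pH 7.4, 0.28 mM EGTA, 0.1% CHAPS and 5% DMSO, with PI5P4Kalpha, substrate, compound and 5 microM ATP final, one hour at room temperature. Readout is ADP-Glo luminescence.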
HP1b binding inh = blocks HP1-beta chromodomain binding to methylated histone tails; P83916; AlphaScreen HP1-beta / biotin-H3K9me3 peptide binding; Potency, µM (series often up to 114 µM), for inactives: top-dose activity change, negative = inhibition, usual class: inhibitors; 390,000 tested, 0.56% active; further: potency means the concentration at half of the fitted maximal effect; nearly all actives have a fitted effect of over 70% in size
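AlphaScreen: HP1-beta (50 nM) preformed 30 min with biotin-H3(1-18)K9me3 peptide (50 nM) in PBS pH 7.4, 0.01% Tween-20. Compound added for 30 min at RT, then streptavidin donor/nickel chelate acceptor beads (10 ug/mL) for 30 min.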
G9a inh = inhibitors of human histone lysine methyltransferase G9a. Q96KQ7. G9a H3K9 monomethylation, AlphaScreen, 2 h. Potency, µM (top dose mostly 102 µM), for inactives: at the highest dose activity, negative = inhibition, usual class: inhibitors. 350,000 tested, 8.8% active; further: potency means the concentration at half of the fitted maximal effect; on the % scale 0 is the no-effect control and ±100 the full control effect; nearly all actives have a fitted effect of over 75% in size
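Step 1: enzyme (final 20 nM) with compound, 15 min RT. Step 2: substrate peptide 500 nM and SAM 20 uM, 2 h RT. Step 3: anti-H3K9me1 antibody and AlphaScreen beads, 10 min, then plate read.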
* hit, by the source's call; ? = inconclusive; . = no result shown; ! = a repeat was not active; [ ] = another dose, or the depositor's remark. Unless noted, the call rests on the fitted dose curve; in most records, active means well fitted curve in the direction sought with a large enough effect; inconclusive means small, poorly fitted or top-dose-only effect, or another doubt; inactive means no such curve, though single readings can be large; an effect the other way counts as inactive or inconclusive.

SMILES	PLK1 PBD block	BAZ2B block	JMJD2A Tudor	PI5P4K alpha inh	HP1b binding inh	G9a inh
CC(NCC1COc2ccccc2O1)C1COc2ccccc2O1 (configuration not stated)	?	?	4µM*	0	-4%[57 µM]	-27%
CCN1/C(=c2/s/c(=C3/C(=O)N(c4ccccc4)N=C3C)n(CC)c2=O)C=Cc2ccccc21	-7%	.	-29%	0	-23%	.
CCOc1c(CNc2nnnn2C)cccc1OC	-2%	-14%	-12%	0	60%	10%
Cc1ccc(Nc2nc(N)nc(CN3CCN(C(=O)c4ccco4)CC3)n2)cc1Cl	-9%	-80%	?	.	-1%	50µM*
COc1ccc(C2=CC(=O)CC(C)(C)C2)cc1OC	-9%	9%	-23%	0	16%	0%[0.501 µM]
CC(=O)c1cccc(NC(=S)N2CCN(S(=O)(=O)c3ccc(F)cc3)CC2)c1	?	-13%	-3%	2	14%[57 µM]	28µM*
O=C(/C=C/c1cccs1)NC1CCCC1	-17%	-14%	-3%	2	3%	-8%
CC(C(=O)N(C)C1CCS(=O)(=O)C1)N1C(=O)/C(=C/c2ccco2)SC1=S (configuration not stated)	?	56µM*	50µM*	-15	?	45µM*
Cc1ccc2nc(SCC(=O)c3c(N)n(C4CC4)c(=O)[nH]c3=O)[nH]c2c1	-2%	-5%	-8%	2	?	18µM*
CCCC(c1nnnn1Cc1ccco1)N1CCN(c2ccccc2)CC1 (configuration not stated)	-15%	56µM*	-16%	-3	16%	?
COc1ccccc1OCC(=O)Nc1cc(C(F)(F)F)ccc1-n1cncn1	-2%	0%	-3%	-1	44%	45µM*
COc1ccc(Cl)cc1CC=NNC(=O)c1cccc(C)c1O	-3%	.	-33%	-4	20%	.
Cc1cc(N2CCN(C(C(=O)NC3CCCC3)c3ccc(-c4ccccc4)cc3)CC2)c2ccccc2n1 (configuration not stated)	-4%	.	.	1	.	.
O=C(NC1CCCCC1)c1nc(C2CCNCC2)oc1-c1ccccc1	1%	.	.	-1	.	.
CCOC(=O)C(CC)Sc1ccc2nnc(-c3cccnc3)n2n1 (configuration not stated)	-5%	-10%	-21%	-17	48%	?
CCCCCC(=O)NNC(=S)NC(C)=O	-26%	11%	45µM*	?	-1%	18µM*
Cc1ncc(N=Nc2ccccc2)c(-c2ccccc2)n1	-8%	14µM*	40µM*	4	32µM*	?
CCN(CC)S(=O)(=O)c1cc(NC(=O)NCCCl)ccc1C	-5%	-32%	-13%	6	10%	?
CC(OC(=O)c1ccccc1O)C(=O)Nc1ccc(Cl)cn1 (configuration not stated)	19µM*	-16%	?	-27	-17%	-15%
Cc1ccc(S(=O)(=O)N2C[C@H]3N(C(=O)OC(C)C)N(C(=O)OC(C)C)C[C@H](OC(=O)NCC4CCCCC4)[C@@]3(O)C2)cc1	-17%	.	.	5	.	.
Cc1ccc2nc(/C(C#N)=C\c3cc(O)ccc3[N+](=O)[O-])[nH]c2c1	24µM*	?	-13%[11.4 µM]	?	-19%	?
CO/N=C/C(=N\Nc1ccccc1)C(=O)c1ccccc1	24µM*	6%	-22%[11.4 µM]	14	-7%	-18%
Cc1ccc(-c2nn(-c3ccccc3)cc2C(=O)O)o1	.	?	.	.	.	4.5µM*
CCCC(=O)Nc1ccc(C(=O)NNC(=O)c2cccc([N+](=O)[O-])c2)cc1	-6%	-30%	7%[11.4 µM]	5	60%	-34%
COc1cc2nc(SCc3ccc(F)cc3)n(Cc3cccs3)c(=N)c2cc1OC	2%	?	-31%	3	29%	21%[12.7 µM]
SMILES	PLK1 PBD block	BAZ2B block	JMJD2A Tudor	PI5P4K alpha inh	HP1b binding inh	G9a inh
COc1ccc2nc(NC(=O)CSc3nc(C)cc(C)n3)sc2c1	-18%	0%	-27%	-2	30%	?
Cc1ccc(NC(=O)c2oc3ccc(S(=O)(=O)N4CCCCC4)cc3c2C)c(C)c1	.	24%	-26%	.	47%	?
CC1CCN(C(=O)c2ccc(-c3ccccc3Cl)o2)CC1	-8%	?	113%	8	?	40µM*
CCc1noc(C)c1C(=O)Nc1nc(-c2ccccc2)c(C(C)=O)s1	-10%	-5%	-19%	0	31%	22%[12.7 µM]
O=C(OCCC12CC3CC(CC(C3)C1)C2)c1ccc(NCc2cc(O)ccc2O)cc1	-14%	.	25µM*	-59*	?	.
CC(C)CCC(C(=O)NC(C)c1ccccc1)C(=O)NC(C)c1ccccc1 (configuration not stated)	-10%	?	22µM*	-2	-19%	-9%
CCC(c1nnnn1Cc1ccccc1)N1CCN(c2ccccc2)CC1 (configuration not stated)	-3%	-14%	-24%	1	8%	-10%[12.7 µM]
COc1ccc(S(=O)(=O)N2CCC[C@H]2C(=O)N2CCC[C@H]2C(=O)N(C)Cc2ccccc2)cc1C	0%	.	.	3	.	.
c1ccc(COc2cccc(CN3CCc4ccccc4C3)c2)cc1	4%	7%	56µM*	1	21%	.
CCc1ccc(N(CC)C(=O)c2sc3nc4n(c(=O)c3c2C)CCCC4)cc1	.	25µM*	79µM*	.	25%	16µM*
Cc1cc(OCc2nnc(SC(C)C(=O)O)n2-c2ccccc2)ccc1Cl (configuration not stated)	-18%	-39%	?	4	43%	?
C=CC[n+]1c(-c2ccc(OC)c(OC)c2)csc1NNC(=O)Nc1ccccc1	1%	32µM*	?	.	?	?
CC(C)Oc1ccc(CNC(=O)c2cccc(NC(=O)N3CCSc4ncccc43)c2)cc1	.	-15%	-15%	.	32%	-27%[59 µM]
CS(=O)(=O)Oc1ccc2c(c1)O/C(=C\c1cccnc1)C2=O	-26%	-15%	-22%	0	-16%	.
Cc1ccc2nc3c(cc(C(=O)NCc4cccnc4)c(=N)n3C(C)C)c(=O)n2c1	.	1%	.	.	.	40µM*
O=C(CCNS(=O)(=O)c1ccc2c(c1)CCN2C(=O)C1CC1)Nc1ccc(Cl)cc1	.	-1%	-15%	.	18%[57 µM]	-2%[59 µM]
C=CCN1CCc2c(cc(O)c(O)c2Cl)C(c2ccccc2)C1 (configuration not stated)	-4%	?	?	-19	20%	7.1µM*!
O=C(Nc1cccc([N+](=O)[O-])c1)N1CCCc2ccccc21	-6%	-35%	-28%	-4	20%	12%
Cc1csc(Nc2ccccc2)[n+]1-c1ccccc1	-16%	45µM*	22µM*	-8	28µM*	10µM*
COCCN(C(=O)COC(=O)C1CCC(C(C)(C)C)CC1)c1c(N)n(Cc2ccccc2)c(=O)[nH]c1=O (configuration not stated)	2%	1%	-15%	-5	21%	32µM*
CCCCCCN1CCN(C2CN(C3CCCCC3)S(=O)(=O)C2)CC1 (configuration not stated)	-6%	.	.	8	.	.

High-throughput results deposited in PubChem by National Center for Advancing Translational Sciences (NCATS).
